Our source for the Potency values is PubChem BioAssay (NCATS).

Each structure is given as a SMILES string. Inconclusive results are not listed. A call without a number means that no potency is given here. Calls of active or inactive are those of the source. The call rests on the fitted dose curve; in most records, active means well fitted cell-killing curve with a large enough effect; inconclusive means small, poorly fitted or top-dose-only effect; inactive means no such curve, though single readings can be large or run the other way.

The first assay can be described thus: qHTS of pediatric cancer cell lines to identify multiple opportunities for drug repurposing: Primary screen for Rh30 cells (AID 1347107). Further: nearly all actives have a fitted effect of over 75% in size. The settings on record: Rh30 rhabdomyosarcoma viability, CellTiter-Glo luminescence, 48 h; series mostly up to 46 µM. The gist of the method: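 Viability after 48 h compound treatment at 37C, 500-1,000 cells/well, read as ATP luminescence with CellTiter-Glo. Primary screens used 11-point (MIPE, 0.78 nM-46 µM) or 8-point (NPC, 0.59 nM-46 µM) final concentrations; follow-up screens used 11-point dilutions.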
(In general: Quantitative high-throughput screening tests each substance at several concentrations.)
Take `O=c1ccc2ccccc2o1`: the Potency result is “inactive”.
Still for that read-out and setting: as for `CCOC(=O)/C=C(C)/C=C/C=C(C)/C=C/c1c(C)cc(OC)c(C)c1C`, the entry is “inactive”; as for `CC(C)COC(=O)c1ccc(N)cc1`, “inactive”.
Still for that read-out and setting: as for `OC(CCN1CCCCC1)(c1ccccc1)c1ccccc1`, the entry is “inactive”; as for `O=C1OCCN1/N=C/c1ccc([N+](=O)[O-])o1`, “inactive”; as for `C[C@]12CCC(=O)C=C1[C@@H]1C[C@@H]1[C@H]1[C@@H]3[C@@H]4C[C@@H]4[C@@]4(CCC(=O)O4)[C@@]3(C)CC[C@@H]12`, “inactive”.
Regarding `OCc1ccccc1O`, the Potency result is “inactive”.
Take `CN(C(=O)CN(CCO)CC(=O)N(C)C(C)(C)Cc1ccccc1)C(C)(C)Cc1ccccc1`: the Potency entry was “inactive”.
The same measure, in the same setting: as for `O=c1[nH]c(=O)n([C@H]2CCCO2)cc1F`, the entry is “inactive”; as for `CCCCN1CCCC1C(=O)Nc1c(C)cc(C)cc1C` (centres undefined), “inactive”; as for `Cc1nc2n(c(=O)c1CCN1CCC(c3noc4cc(F)ccc34)CC1)CCC[C@H]2O`, “inactive”.
On to `CC1=C(C(=O)O)N2C(=O)[C@@H](NC(=O)[C@H](N)c3ccc(O)cc3)[C@H]2SC1`, for which the Potency result is “inactive”.
With `CCOC(=O)COc1ccc2c(C)c(CCN(CC)CC)c(=O)oc2c1Cl`, the Potency result is “inactive”.
On the same count and under the same terms, as for `C[C@H](O)C(=O)Nc1c(I)c(C(=O)NC(CO)CO)c(I)c(C(=O)NC(CO)CO)c1I`, the entry is “inactive”.
Still for that read-out and setting: as for `C[C@H](CCC(=O)O)[C@H]1CC[C@H]2[C@@H]3C(=O)C[C@@H]4CC(=O)CC[C@]4(C)[C@H]3CC(=O)[C@]12C`, the entry is “inactive”; as for `CC(O)(P(=O)(O)O)P(=O)(O)O`, “inactive”; as for `COC(=O)[C@@H]1CC2=CC(=O)CC[C@]2(C)[C@@]23O[C@@H]2C[C@@]2(C)[C@@H](CC[C@@]24CCC(=O)O4)[C@H]13`, “inactive”.
Same read-out and setting: as for `CCCCc1nc(Cl)c(CO)n1Cc1ccc(-c2ccccc2-c2nn[nH]n2)cc1`, the entry is “inactive”; as for `Cc1cc(O)c(C(C)C)cc1Cl`, “inactive”.
For the compound `CCC(=O)c1c(O)cc(O)cc1O`, the Potency result was “inactive”.
For `C=C1C(=C/C=C2\CCC[C@]3(C)[C@@H]([C@H](C)/C=C/[C@@H](O)C4CC4)CC[C@@H]23)C[C@@H](O)C[C@@H]1O`, the Potency entry is “inactive”.
`CC(Cc1cccc(C(F)(F)F)c1)NCCOC(=O)c1ccccc1` (centres undefined): the Potency entry is “inactive”.
Take `C[C@H]1[C@H](NC(=O)/C(=N/OC(C)(C)C(=O)O)c2csc(N)n2)C(=O)N1S(=O)(=O)O` (stereo in doubt): the Potency entry is “inactive”.
`CC(C)(Oc1ccc(Cl)cc1)C(=O)O`: the Potency entry was “inactive”.
Take `CC(=O)OCC(=O)NCCCOc1cccc(CN2CCCCC2)c1`: the Potency entry is “inactive”.
Same read-out and setting: in the case of `CNCC[C@@H](Oc1ccccc1C)c1ccccc1` it was “inactive”; in that of `CCOc1ccc(NC(=O)CC(C)O)cc1` (centres undefined), “inactive”; in that of `CC[C@@H](CO)NCCN[C@@H](CC)CO`, “inactive”.
On the same count and under the same terms, as for `CCCCS(=O)(=O)N[C@@H](Cc1ccc(OCCCCC2CCNCC2)cc1)C(=O)O`, the entry is “inactive”; as for `CCCCCCc1ccc(O)cc1O`, “inactive”.
The same measure, in the same setting: in the case of `CC1(C)O[C@@H]2[C@@H](CO[C@@]3(COS(N)(=O)=O)OC(C)(C)O[C@@H]23)O1` it was “inactive”; in that of `CC[N+](CC)(CCNC(=O)C(=O)NCC[N+](CC)(CC)Cc1ccccc1Cl)Cc1ccccc1Cl`, “inactive”.
As for `NC(CS)C(=O)O` (centres undefined), the Potency entry was “inactive”.
For `CCN(CC)C(=O)N1CCN(C)CC1`, the Potency result was “inactive”.
Still for that read-out and setting: in the case of `C#C[C@]1(OC(C)=O)CC[C@H]2[C@@H]3CCC4=C[C@@H](OC(C)=O)CC[C@@H]4[C@H]3CC[C@@]21C` it was “inactive”; in that of `C/C=C/c1ccc(OC)cc1`, “inactive”.
As for `CN1[C@@H]2CC[C@H]1CC(OC(=O)c1c[nH]c3ccccc13)C2` (some centres undefined), the Potency result is “inactive”.

Another assay in a line: qHTS of pediatric cancer cell lines to identify multiple opportunities for drug repurposing: Primary screen for Rh41 cells (AID 1347108).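 Further: luminescence drop marks cytotoxic hits; nearly all actives have a fitted effect of over 70% in size.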 The following applies: Rh41 rhabdomyosarcoma viability, CellTiter-Glo luminescence, 48 h; series mostly up to 46 µM. The gist of the method:
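500-1,000 cells/well; 5 h pre-incubation 37 °C/5% CO2; compound pinned; 48 h; CellTiter-Glo, 15 min RT; luminescence. MIPE 11-pt from 0.78 nM, NPC 8-pt from 0.59 nM final. Bortezomib 2.3 µM final as positive control.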
In the case of `O=c1ccc2ccccc2o1`, the Potency result is “inactive”.
Same read-out and setting: in the case of `CCOC(=O)/C=C(C)/C=C/C=C(C)/C=C/c1c(C)cc(OC)c(C)c1C` it was “inactive”.
Still for that read-out and setting: as for `CC(C)COC(=O)c1ccc(N)cc1`, the entry is “inactive”; as for `OC(CCN1CCCCC1)(c1ccccc1)c1ccccc1`, “inactive”; as for `O=C1OCCN1/N=C/c1ccc([N+](=O)[O-])o1`, “inactive”.
Same read-out and setting: as for `C[C@]12CCC(=O)C=C1[C@@H]1C[C@@H]1[C@H]1[C@@H]3[C@@H]4C[C@@H]4[C@@]4(CCC(=O)O4)[C@@]3(C)CC[C@@H]12`, the entry is “inactive”; as for `OCc1ccccc1O`, “inactive”; as for `CN(C(=O)CN(CCO)CC(=O)N(C)C(C)(C)Cc1ccccc1)C(C)(C)Cc1ccccc1`, “inactive”.
With `O=c1[nH]c(=O)n([C@H]2CCCO2)cc1F`, the Potency entry was “inactive”.
As to `CCCCN1CCCC1C(=O)Nc1c(C)cc(C)cc1C` (centres undefined), the Potency result was “inactive”.
Same read-out and setting: as for `Cc1nc2n(c(=O)c1CCN1CCC(c3noc4cc(F)ccc34)CC1)CCC[C@H]2O`, the entry is “inactive”.
With `CC1=C(C(=O)O)N2C(=O)[C@@H](NC(=O)[C@H](N)c3ccc(O)cc3)[C@H]2SC1`, the Potency entry is “inactive”.
On the same count and under the same terms, as for `CCOC(=O)COc1ccc2c(C)c(CCN(CC)CC)c(=O)oc2c1Cl`, the entry is “inactive”; as for `C[C@H](O)C(=O)Nc1c(I)c(C(=O)NC(CO)CO)c(I)c(C(=O)NC(CO)CO)c1I`, “inactive”; as for `C[C@H](CCC(=O)O)[C@H]1CC[C@H]2[C@@H]3C(=O)C[C@@H]4CC(=O)CC[C@]4(C)[C@H]3CC(=O)[C@]12C`, “inactive”.
On the same count and under the same terms, as for `CC(O)(P(=O)(O)O)P(=O)(O)O`, the entry is “inactive”; as for `COC(=O)[C@@H]1CC2=CC(=O)CC[C@]2(C)[C@@]23O[C@@H]2C[C@@]2(C)[C@@H](CC[C@@]24CCC(=O)O4)[C@H]13`, “inactive”; as for `CCCCc1nc(Cl)c(CO)n1Cc1ccc(-c2ccccc2-c2nn[nH]n2)cc1`, “inactive”.
With `Cc1cc(O)c(C(C)C)cc1Cl`, the Potency result is “inactive”.
Same read-out and setting: as for `CCC(=O)c1c(O)cc(O)cc1O`, the entry is “inactive”; as for `C=C1C(=C/C=C2\CCC[C@]3(C)[C@@H]([C@H](C)/C=C/[C@@H](O)C4CC4)CC[C@@H]23)C[C@@H](O)C[C@@H]1O`, “inactive”; as for `CC(Cc1cccc(C(F)(F)F)c1)NCCOC(=O)c1ccccc1` (centres undefined), “inactive”.
`C[C@H]1[C@H](NC(=O)/C(=N/OC(C)(C)C(=O)O)c2csc(N)n2)C(=O)N1S(=O)(=O)O` (stereo in doubt): the Potency result is “inactive”.
The same measure, in the same setting: as for `CC(C)(Oc1ccc(Cl)cc1)C(=O)O`, the entry is “inactive”; as for `CC(=O)OCC(=O)NCCCOc1cccc(CN2CCCCC2)c1`, “inactive”.
Still for that read-out and setting: as for `CNCC[C@@H](Oc1ccccc1C)c1ccccc1`, the entry is “inactive”; as for `CCOc1ccc(NC(=O)CC(C)O)cc1` (centres undefined), “inactive”.
Same read-out and setting: in the case of `CC[C@@H](CO)NCCN[C@@H](CC)CO` it was “inactive”; in that of `CCCCS(=O)(=O)N[C@@H](Cc1ccc(OCCCCC2CCNCC2)cc1)C(=O)O`, “inactive”.
As to `CCCCCCc1ccc(O)cc1O`, the Potency result is “inactive”.
Still for that read-out and setting: as for `CC1(C)O[C@@H]2[C@@H](CO[C@@]3(COS(N)(=O)=O)OC(C)(C)O[C@@H]23)O1`, the entry is “inactive”; as for `CC[N+](CC)(CCNC(=O)C(=O)NCC[N+](CC)(CC)Cc1ccccc1Cl)Cc1ccccc1Cl`, “inactive”; as for `NC(CS)C(=O)O` (centres undefined), “inactive”.
As to `CCN(CC)C(=O)N1CCN(C)CC1`, the Potency result was “inactive”.
On the same count and under the same terms, as for `C#C[C@]1(OC(C)=O)CC[C@H]2[C@@H]3CCC4=C[C@@H](OC(C)=O)CC[C@@H]4[C@H]3CC[C@@]21C`, the entry is “inactive”; as for `C/C=C/c1ccc(OC)cc1`, “inactive”; as for `CN1[C@@H]2CC[C@H]1CC(OC(=O)c1c[nH]c3ccccc13)C2` (some centres undefined), “inactive”.
